# Reference: the supplement of paper PMC4466236
# Whole data set: some 33,000 sequences, median “E-score (dimensionless, -0.5 to 0.5)” near -0.058, cut for the highest 2% near 0.35. Only a selection was taken, and the highest values are over-represented in it overall.
# Test system: MvaT
# Assay: PBM 8-mer E-score (mean of HK and ME arrays) (E-score (dimensionless, -0.5 to 0.5)); higher = stronger relative binding preference
# Description: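 Protein binding microarray: GST-tagged full-length MvaT (P. aeruginosa PAO1) bound to two universal double-stranded 60-mer arrays (ME and HK), each with a constant 25-mer primer and a variable 35-mer region covering all 8-mers. The 8-mer E-score (rank-based, range -0.5 to 0.5, >0.45 = specific binding) is the mean of the two arrays.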
row,Sequence,PBM 8-mer E-score
1,GTATAAAA,0.216
2,ATGTTAAG,0.178
3,ACATGTAA,0.361
4,CCACCTCG,-0.129
5,ATTATTTA,0.44
6,TAAGCCTA,-0.0915
7,GTATATAC,0.41
8,CGTATACA,0.17
9,GGAATATA,0.329
10,AAATATTA,0.438
11,ATCAGGCG,-0.0225
12,TAATACAA,0.397
13,AGACCTCG,-0.132
14,ATTATATA,0.47
15,CGCGGTGA,-0.142
16,CCTGCGCC,-0.28
17,CCTGGTAA,-0.0325
18,CTATACAA,0.202
19,TACTCCAA,0.097
20,AGGACGTA,-0.138
21,AAGTATTC,0.161
22,GAACATTA,0.276
23,AGCGTTCC,-0.129
24,AGGCTGAT,-0.0817
25,ATATAACA,0.423

row,Sequence,PBM 8-mer E-score
1,CATAATCA,0.227
2,ATCGTATA,0.115
3,CATATTAA,0.418
4,CTAATTAG,0.35
5,ATACAAAT,0.35
6,AGCGCGAT,-0.196
7,ACTATATG,0.306
8,TATTTTCA,0.277
9,CTGGAACA,0.00992
10,ACTTTTAT,0.363
11,ATATTACG,0.299
12,AATGGTTC,-0.0396
13,GATTGAAA,0.12
14,TAATTTGA,0.201
15,GAACTAAA,0.338
16,AGCTGGTA,-0.107
17,GGGCGCTA,-0.265
18,AGTAGGTG,-0.0642
19,ACTTTAAA,0.404
20,GATATTCC,0.229
21,TTTAAAAA,0.363
22,ATATAAGC,0.311
23,CCTATTTA,0.212
24,AGTATATG,0.351
25,ATTTGTTG,0.172

row,Sequence,PBM 8-mer E-score
1,ATTTTATC,0.202
2,CTATTTCA,0.00869
3,GCAAACAA,0.0823
4,CGAGATCA,-0.0866
5,GAGGCACC,-0.229
6,ACAACTTA,0.357
7,CGTTGGCC,-0.25
8,TATATTGA,0.387
9,CACTTAAA,0.0563
10,ATAAGTTG,0.342
11,ACATTGCC,0.0616
12,AAGTAATA,0.379
13,CGTTATAA,0.39
14,CAATGTCC,-0.106
15,ACATTTTG,0.0944
16,CTATACTA,0.156
17,AAGCAGGT,0.0586
18,TCAAATAA,0.28
19,CCTTTGAG,-0.158
20,GACCGAAA,-0.0789
21,AGGGCATG,-0.207
22,CAAGAAAA,-0.021
23,GTAATGAC,-0.00906
24,GTTAATTA,0.415
25,AACATCCC,2.53e-05

row,Sequence,PBM 8-mer E-score
1,ACAAATGC,0.0069
2,GGACAGTA,-0.0349
3,TAAAGTTA,0.315
4,AGACGCGA,0.0502
5,AACATATA,0.419
6,CATAATAG,0.318
7,GTAGTTAA,0.283
8,AAGACAGC,0.081
9,AATTATCC,0.296
10,AAATTTAT,0.384
11,CAGGGTTC,-0.251
12,CTAAAAAG,0.00374
13,ACCCATTA,0.241
14,GGTATAAA,0.339
15,AAGTTACA,0.264
16,AACATGTC,-0.0784
17,AACCTTTA,0.192
18,GATATATA,0.469
19,ACCCCATA,-0.17
20,AGGTGACT,-0.173
21,CCGATATA,0.333
22,ATAATTAA,0.456
23,GAAACATA,0.343
24,CTGCGCAA,-0.0818
25,GAATTTTA,0.254

row,Sequence,PBM 8-mer E-score
1,AATTATTG,0.351
2,AGCTGGCC,-0.255
3,TAACCTTA,0.0355
4,AAAGTTAA,0.353
5,GAGTTAAC,0.254
6,CCAAGTTC,0.0376
7,ATATAAAA,0.431
8,AAACTATC,0.301
9,CTTTATTC,0.209
10,CTTAACTA,0.305
11,AGCACAGG,-0.197
12,ATAACTGG,0.213
13,GAATTAAA,0.385
14,AGTGCTAT,0.172
15,CTAAGTAG,0.0522
16,TAATTCAA,0.346
17,AGCGGTGG,-0.209
18,AAATTGCT,0.214
19,CATTAATG,0.34
20,AGTATAAG,0.272
21,AGGGTACC,-0.343
22,ACACCGGC,-0.133
23,CAAATGTA,0.0762
24,AAAATATC,0.314
25,AAATCCCC,-0.192

row,Sequence,PBM 8-mer E-score
1,CTAATAAA,0.349
2,GGCATATA,0.217
3,ACATACAT,0.275
4,ACAAATTG,0.137
5,AATAACGA,0.326
6,AATCGAAC,0.176
7,GTAAAATA,0.345
8,AAATAAAA,0.419
9,CTCGTCGC,-0.208
10,AGATTAAA,0.178
11,ACAATTAA,0.347
12,ATAAATCC,0.25
13,CGTGAGAA,0.0476
14,ATCATAAT,0.245
15,ATAATATG,0.435
16,GAACATAA,0.256
17,ACTAATTA,0.45
18,AGTTATTA,0.414
19,AAAATATT,0.435
20,AACTATGT,0.258
21,AAAGACGT,0.0386
22,GCTTATGA,-0.0922
23,GTAATTAA,0.343
24,AATTCTAG,0.157
25,AATGTAAC,0.267

row,Sequence,PBM 8-mer E-score
1,ATAGTATG,0.21
2,ATATTAAG,0.446
3,GTTTACTA,0.147
4,AGGCTTAC,-0.247
5,CTGTAATC,0.0848
6,AGTAATTG,0.293
7,CCCTGTTA,-0.0586
8,TTGAGAAA,0.135
9,CAGTATTA,0.289
10,AATAAAGA,0.344
11,GGATTTTA,0.112
12,AACCGCTC,-0.22
13,ATTATAAG,0.432
14,GATGTTAA,0.277
15,ACTGGAAG,-0.0943
16,CACCCAGA,-0.158
17,AATTGTAA,0.305
18,AACCTCCA,-0.115
19,TGCTTTAA,0.094
20,ACGAGTAC,0.047
21,GATAGGAA,-0.0142
22,CCGGCGCA,-0.0431
23,GTCGTGAA,-0.22
24,AGAGGCGC,-0.328
25,CACTCCTG,-0.121

row,Sequence,PBM 8-mer E-score
1,ATTATTCC,0.341
2,CTAATTGA,0.11
3,TACTTAAA,0.302
4,GCTTATTA,0.254
5,GAAGTTTA,0.304
6,CGCTTAGA,-0.0246
7,CTGTATTC,0.0463
8,GCGAATAC,0.0443
9,ATCAATTA,0.319
10,ATAACTAG,0.27
11,GATGTATA,0.289
12,GTGCAAAC,0.0651
13,GTTTTATA,0.243
14,CCGAATAG,-0.0201
15,ACTGATAA,0.209
16,CAAAGGTA,-0.113
17,AACCATCA,-0.0905
18,GTGTTAAC,0.219
19,ATTTGTTC,0.206
20,CCTAACCG,-0.115
21,AGACTAAC,0.00982
22,CAATTAGA,0.202
23,CCTTCAAA,-0.128
24,AGTTAAAC,0.242
25,ATAATATA,0.475

row,Sequence,PBM 8-mer E-score
1,CGGTTTCC,-0.194
2,ACGGTAAT,0.18
3,TGTATAAA,0.258
4,CTGATGCC,-0.231
5,CATTTATA,0.347
6,GGATAATA,0.403
7,CGATACGC,-0.172
8,CTATTTAC,0.318
9,TAATTACA,0.384
10,AGTCATTA,0.14
11,CAAAAATC,0.0508
12,ACAACAAG,0.138
13,GTTTCGCA,-0.0431
14,CTACTAAG,-0.00927
15,AGATGAGA,0.0308
16,AACAAATG,0.172
17,ACCCAAAC,0.192
18,CCTAATTC,0.0847
19,TGCCGGCA,-0.0619
20,TAATACTA,0.37
21,AATATTTG,0.349
22,GTAAATAC,0.228
23,AATAATGT,0.408
24,CTAATCAG,-0.0597
25,TACTAATA,0.357

row,Sequence,PBM 8-mer E-score
1,AAAGCTGG,-0.0254
2,ATAAGTAT,0.356
3,GTATAAGA,0.278
4,TATTTAAA,0.433
5,GGGATTAA,0.144
6,ATAGAACG,0.0944
7,ATAACATG,0.235
8,CTAATTTC,0.0429
9,CACAACCG,-0.028
10,ATTAAAAA,0.321
11,CATAAATA,0.358
12,CATTAAGG,0.0854
13,CTTACTTC,0.208
14,AGCCGCCT,-0.243
15,CCGCAGAC,-0.181
16,ATAAACTC,0.269
17,ATAAATCA,0.295
18,ATAACATC,0.302
19,AAAAATAT,0.377
20,ATATAGAC,0.224
21,AACAACTC,0.185
22,AGGAGAAC,-0.112
23,AGATATGG,0.00259
24,TAAAGGAA,0.0516
25,AAATTTCT,0.148

row,Sequence,PBM 8-mer E-score
1,AGCCCTAT,-0.14
2,ACTAGTAG,0.0918
3,GCATACCA,-0.104
4,AAAGTATT,0.27
5,GTGTTACA,0.244
6,CAATAACA,0.283
7,AAACTTAT,0.381
8,AGTATACA,0.321
9,CTAATTTA,0.389
10,AATAATAC,0.419
11,AAGTTTAT,0.358
12,AGATAACC,-0.021
13,TAGAATAA,0.306
14,GTATATTA,0.438
15,GAAAATAC,0.134
16,GTAAGTTA,0.396
17,CACATATG,0.196
18,CATATTTA,0.371
19,ATCACTCG,0.0455
20,GCAGGCGC,-0.28
21,CTGAATAA,0.226
22,GGCCAGAA,-0.026
23,CAGACGGA,-0.156
24,GACGCTGC,-0.183
25,ACTAATGA,0.138

row,Sequence,PBM 8-mer E-score
1,ATTGGTAC,0.139
2,GTTATAAC,0.434
3,GATAACGA,0.0582
4,AGAACTTA,0.256
5,ATCTTATA,0.238
6,CAGTTCAC,-0.0234
7,AATAAAGT,0.372
8,GAGAGTAC,-0.0129
9,ACAATAAG,0.276
10,CGGTTGCC,-0.279
11,CATAAGAA,0.126
12,CGGAAAAG,0.00958
13,AGCTCGGA,-0.141
14,ATTAACAA,0.381
15,AATTATAC,0.342
16,GATTATCA,0.193
17,ATTATTAC,0.439
18,ATCTAATC,0.167
19,CTTATACA,0.229
20,ACTTAAGT,0.314
21,CTATTATA,0.44
22,ACGCTCTC,-0.273
23,AATTGAGC,0.0577
24,ACCCAATC,-0.0955
25,TGTTAAAA,0.25

row,Sequence,PBM 8-mer E-score
1,ATATATTG,0.446
2,TATTCTGA,0.132
3,TCCTTCCA,-0.27
4,ACTTTTAG,0.112
5,GATATATC,0.396
6,AAATTTGT,0.264
7,ATTAACTA,0.339
8,ATTAGCCC,0.0535
9,CTTTGACC,-0.131
10,GGAGCCAC,-0.325
11,CCTGGCAG,-0.209
12,CGTTCCAA,0.0493
13,ATGAAACA,0.181
14,ATCTGTGA,-0.0144
15,CAGATTAA,0.137
16,AAATATGG,0.278
17,TTAAACAA,0.321
18,TGTATTAA,0.39
19,CCCGGCGA,-0.269
20,CAATCAGC,-0.0173
21,ATATTAGA,0.407
22,GGCTCACC,-0.247
23,GCTCAAAC,0.0144
24,ACTTTAAT,0.414
25,ACTATAGA,0.127

row,Sequence,PBM 8-mer E-score
1,AGGAATTA,0.226
2,AAGGACCA,-0.154
3,AAGTATAG,0.167
4,CCATGTAA,0.171
5,AAGTCGAT,-0.0445
6,TAAGTATA,0.282
7,GTCATATA,0.282
8,AGATTAAC,0.173
9,ATGTTGGG,0.105
10,CTATAACA,0.297
11,GGTAATAC,0.249
12,GTTAATCA,0.183
13,CTTTATAA,0.344
14,ACATAGTC,0.172
15,CTAAATAG,0.102
16,AGCCCGGA,-0.201
17,ATTAAAGA,0.264
18,GCAATAAA,0.214
19,GTTTATAA,0.383
20,AGATAATA,0.366
21,ATAATCTC,0.337
22,CGTTAATC,0.127
23,CGTTATTA,0.364
24,GCCGACTA,-0.209
25,ACTTGCAA,0.123
